Data taken from PubChem BioAssay (NCATS).
Values joined by “and” are separate entries in the source; they are usually repeats but may differ in a detail not shown here. Equal values may be shown once. Records with an inconclusive call do not appear. Entries that show only a call come without a potency. Active and inactive are the calls of the source. Unless noted, calls follow the shape of the dose curve; as a rule, active = well fitted curve in the direction sought with a large enough effect; inconclusive = small, poorly fitted or top-dose-only effect, or another doubt; inactive = no such curve, though single readings can be large; an effect the other way counts as inactive or inconclusive.

Tests used:
[1] = target: Mitogen-activated protein kinase 10 (Mus musculus) (UniProt Q61831); assay: JNK3 AlphaScreen Assay (AID 530; active = well fitted curve in either direction with a large enough effect, not every such curve was filed as active;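 also: kinase came from lysate of stimulated human HepG2 cells; signal reports phosphorylation of biotinylated GST-cJun 1-79 at Ser73 with 10 µM ATP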)
In short: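 qHTS format: compounds tested as titrations against IL-1beta/TNF-alpha-activated HepG2 lysate JNK3 with biotin-GST-cJun substrate and 10 uM ATP at room temperature. Loss of anti-phospho-cJun AlphaScreen signal indicates inhibition.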

[2] = Cell Viability - N2a (AID 540); conditions: N2a mouse neuroblastoma cell viability; activity change, negative = cytotoxicity: at 92.2 µM (top of the series); also: nearly all actives have a fitted effect of over 45% in size
In short: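 First, 1500 N2a cells per well incubate 5 hr at 37 °C; next, compounds are added and incubated 40 hr at 37 °C; finally CellTiter-Glo is added and luminescence read after 20 min, with AC50 derived by Hill modeling.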

[3] = Cell Viability - LYMP2-003 (AID 965);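 also: cells exposed to compounds for 24 h before reading; nearly all actives have a fitted effect of over 50% in size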
In short: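 Human lymphoblastoid LYMP2-003 cells, 2500/well, exposed to compounds for 24 h at 37 C in complete medium. Viability read as intracellular ATP by CellTiter-Glo luminescence; AC50 from Hill-equation fits of qHTS concentration-response data.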

[4] = target: Estrogen receptor (Homo sapiens) (UniProt P03372); assay: qHTS assay for small molecule antagonists of estrogen receptor alpha signaling (AID 588513; active = well fitted curve in the direction sought with a large enough effect in the signal ratio, with a control signal flat, not every such curve was filed as active; the % refers to the signal ratio)
Estrogen receptor (Homo sapiens), sequence (P03372 whole entry, looked up): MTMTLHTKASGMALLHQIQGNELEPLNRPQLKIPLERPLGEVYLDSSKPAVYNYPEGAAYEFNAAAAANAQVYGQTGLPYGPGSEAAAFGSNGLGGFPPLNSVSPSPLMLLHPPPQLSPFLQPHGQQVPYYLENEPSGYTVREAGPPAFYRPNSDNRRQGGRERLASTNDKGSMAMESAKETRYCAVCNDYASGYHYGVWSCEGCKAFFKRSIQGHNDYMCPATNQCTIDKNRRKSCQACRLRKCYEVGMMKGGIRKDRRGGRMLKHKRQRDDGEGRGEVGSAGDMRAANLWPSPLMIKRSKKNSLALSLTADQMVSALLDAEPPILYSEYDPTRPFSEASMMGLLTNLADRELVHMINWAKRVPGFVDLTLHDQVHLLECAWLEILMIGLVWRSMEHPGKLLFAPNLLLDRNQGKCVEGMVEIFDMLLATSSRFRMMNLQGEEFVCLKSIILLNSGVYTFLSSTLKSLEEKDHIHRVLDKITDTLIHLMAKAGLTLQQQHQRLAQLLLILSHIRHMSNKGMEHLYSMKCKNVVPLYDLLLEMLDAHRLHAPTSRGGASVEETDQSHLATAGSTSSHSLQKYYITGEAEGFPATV
In short: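 ER-alpha-UAS-bla GripTite HEK 293 cells in 2% charcoal/dextran-treated FBS medium; compounds titrated (1:2, duplicate), then stimulated with 0.5 nM 17-beta-estradiol for 18 h at 37C. CCF4 beta-lactamase fluorescence; Hill-fit IC50 and efficacy.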

[5] = target: Estrogen receptor (Homo sapiens) (UniProt P03372); assay: qHTS assay for small molecule agonists of estrogen receptor alpha signaling (AID 588514; calls by dose curve; also: nearly all actives have a fitted effect of over 70% in size)
In short: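 Reporter-gene assay. […] controls beta-lactamase in HEK 293 GripTite cells; after 18 hrs with compound, CCF4 substrate is added for 2 hrs and fluorescence is read.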

[6] = qHTS assay for small molecule antagonists of peroxisome proliferator-activated receptor delta signaling (AID 588535); conditions: HEK293T PPARd-UAS-bla, beta-lactamase FRET ratio, 18 h; 460 nm channel;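 also: cells co-treated with a PPAR-delta agonist as stimulator during compound exposure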
In short: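 Cells were seeded at 4000 per well in assay medium containing 2% charcoal/dextran FBS and held 5 hrs at 37 C. Compounds were then added for 18 hrs. CCF4 substrate was applied for 2 hrs at room temperature before fluorescence reading.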

[7] = target: Peroxisome proliferator-activated receptor gamma (Homo sapiens) (UniProt P37231); assay: qHTS assay for small molecule agonists of peroxisome proliferator-activated receptor gamma signaling (AID 588536; active = well fitted curve in the direction sought with a large enough effect in the signal ratio, with a control signal flat, not every such curve was filed as active; the % refers to the signal ratio)
Peroxisome proliferator-activated receptor gamma (Homo sapiens), sequence (P37231 whole entry, looked up): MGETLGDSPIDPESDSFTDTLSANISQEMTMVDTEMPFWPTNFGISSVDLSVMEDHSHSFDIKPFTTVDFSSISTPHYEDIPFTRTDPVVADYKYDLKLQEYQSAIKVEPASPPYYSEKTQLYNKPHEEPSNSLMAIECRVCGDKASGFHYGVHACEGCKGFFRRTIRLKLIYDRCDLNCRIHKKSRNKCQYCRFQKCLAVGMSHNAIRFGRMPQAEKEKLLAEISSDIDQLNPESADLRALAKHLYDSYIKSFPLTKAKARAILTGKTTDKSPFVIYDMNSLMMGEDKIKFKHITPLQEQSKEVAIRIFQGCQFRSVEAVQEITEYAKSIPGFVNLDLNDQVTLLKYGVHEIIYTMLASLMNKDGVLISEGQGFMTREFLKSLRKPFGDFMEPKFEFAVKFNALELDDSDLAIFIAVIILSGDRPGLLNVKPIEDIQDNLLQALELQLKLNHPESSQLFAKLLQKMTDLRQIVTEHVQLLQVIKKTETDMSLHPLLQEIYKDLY
In short: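 Test agents, titrated, stimulated HEK293 UAS-bla cells overnight (16 h, 37 C). Substrate CCF4 was then added for two hours at room temperature before fluorescence reading.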

[8] = target: Peroxisome proliferator-activated receptor gamma (Homo sapiens) (UniProt P37231); assay: qHTS assay for small molecule antagonists of peroxisome proliferator-activated receptor gamma signaling (AID 588537; active = well fitted inhibition curve with a large enough effect in the signal ratio, with a control signal flat, not every such curve was filed as active; the % refers to the signal ratio;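 also: reporter cells co-stimulated with 50 nM rosiglitazone agonist during compound treatment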)
In short: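 Step one: plate 3000 HEK293 UAS-bla cells per well in medium with 1% stripped serum and hold 6-6.5 h at 37 C. Step two: add compound and 50 nM agonist for 16 h. Step three: CCF4 loading, fluorescence read.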

[9] = qHTS assay for small molecule agonists of the antioxidant response element (ARE) signaling pathway (AID 651741; active = well fitted activation curve with a large enough effect in the signal ratio; the % refers to the signal ratio; also: potency is read from the fitted curve at half-maximal effect)
In short: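 HepG2 ARE-bla cells plated at 2,000 cells/well and incubated 5 h at 37 C/5% CO2 received 23 nL compound in DMSO. After 16 h at 37 C, LiveBLAzer B/G FRET substrate was applied for 2 h at room temperature and fluorescence read.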

[10] = target: Tumor necrosis factor (Homo sapiens) (UniProt P01375); assay: qHTS assay to identify small molecules that stimulate Tumor Necrosis Factor-alpha (TNF-alpha) secretion (AID 651757; active = well fitted curve in the direction sought with a large enough effect in the signal ratio; the % refers to the signal ratio)
Tumor necrosis factor (Homo sapiens), sequence (P01375 whole entry, looked up): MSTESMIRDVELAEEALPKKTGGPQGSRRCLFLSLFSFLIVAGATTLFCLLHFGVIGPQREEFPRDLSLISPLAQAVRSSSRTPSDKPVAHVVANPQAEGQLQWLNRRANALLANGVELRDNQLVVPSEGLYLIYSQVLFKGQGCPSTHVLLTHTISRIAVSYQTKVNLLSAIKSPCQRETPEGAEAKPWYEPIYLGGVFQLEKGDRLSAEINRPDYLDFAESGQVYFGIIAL
In short: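 Secreted TNF-alpha from compound-treated THP-1 cells (17 hrs, 37 C) was quantified with a homogeneous time-resolved fluorescence antibody assay.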

[11] = qHTS assay for small molecule agonists of the antioxidant response element (ARE) signaling pathway measured by Nrf2-dependant transcriptional activity - cell viability counter screen (AID 720653; active = well fitted curve in the direction sought with a large enough effect in the repeat runs; an effect the other way counts as inactive or inconclusive); conditions: ARE-bla HepG2 viability, CellTiter-Glo ATP luminescence, 16 h; max response: stronger effect = lower value
In short: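 ARE-bla HepG2 cells treated with compounds for 16 h at 37C; this counter screen measures viability as intracellular ATP by CellTiter-Glo luminescence after 30 min at room temperature.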

[12] = Cell Viability - NIH 3T3 (AID 541); conditions: NIH 3T3 cell viability, qHTS; activity change, negative = cytotoxicity: at 92.2 µM (top of the series); also: nearly all actives have a fitted effect of over 25% in size
In short: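 AC50 values reflect concentration-dependent loss of intracellular ATP in NIH 3T3 cells after 40 hr treatment in complete culture medium, quantified by luciferase-based luminescence.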

[13] = Cell Viability - Renal Proximal Tubule (AID 545); conditions: renal proximal tubule cells viability, primary cells of rat origin; activity change, negative = cytotoxicity: at 91.7 µM (top of the series); also: nearly all actives have a fitted effect of over 40% in size
In short: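 Rat renal proximal tubule primary cells, 1000/well, exposed to compounds for 40 hr at 37 °C in complete medium; cellular ATP read by CellTiter-Glo luminescence. AC50 from concentration-response fitted with standard Hill equation.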

[14] = target: Glucocorticoid receptor (Homo sapiens) (UniProt P04150); assay: qHTS assay for small molecule antagonists of glucocorticoid receptor signaling (AID 588533; active = well fitted inhibition curve with a large enough effect in the signal ratio, with a control signal flat, not every such curve was filed as active; the % refers to the signal ratio)
Glucocorticoid receptor (Homo sapiens), sequence (P04150 whole entry, looked up): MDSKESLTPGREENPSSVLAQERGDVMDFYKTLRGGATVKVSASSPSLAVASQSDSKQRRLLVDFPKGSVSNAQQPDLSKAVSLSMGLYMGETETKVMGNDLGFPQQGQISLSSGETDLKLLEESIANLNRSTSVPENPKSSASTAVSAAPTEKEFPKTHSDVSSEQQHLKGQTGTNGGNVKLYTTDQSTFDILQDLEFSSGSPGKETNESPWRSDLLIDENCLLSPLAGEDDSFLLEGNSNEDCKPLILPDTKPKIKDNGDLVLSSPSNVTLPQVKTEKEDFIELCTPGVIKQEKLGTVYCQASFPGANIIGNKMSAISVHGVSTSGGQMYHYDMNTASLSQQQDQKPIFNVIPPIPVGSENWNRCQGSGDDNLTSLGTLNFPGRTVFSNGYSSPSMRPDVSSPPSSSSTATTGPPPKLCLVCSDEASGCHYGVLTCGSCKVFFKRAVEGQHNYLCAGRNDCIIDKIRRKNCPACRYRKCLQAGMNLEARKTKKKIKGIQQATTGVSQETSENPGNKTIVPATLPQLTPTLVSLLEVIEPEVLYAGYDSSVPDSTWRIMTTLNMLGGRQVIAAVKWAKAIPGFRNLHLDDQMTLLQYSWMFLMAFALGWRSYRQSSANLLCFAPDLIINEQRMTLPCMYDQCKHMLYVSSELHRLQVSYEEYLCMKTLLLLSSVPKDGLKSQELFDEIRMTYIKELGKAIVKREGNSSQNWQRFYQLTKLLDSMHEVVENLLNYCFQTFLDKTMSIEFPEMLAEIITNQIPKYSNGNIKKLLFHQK
In short: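 Antagonist-mode qHTS: compound titrations added to GRE-bla HeLa cells, then dexamethasone 2 nM final; 18 h, 37 C. CCF4 FRET fluorescence normalized to dexamethasone and DMSO; IC50 from Hill fit.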

[15] = target: Vitamin D3 receptor (Homo sapiens) (UniProt P11473); assay: qHTS assay for small molecule antagonists of vitamin D receptor signaling (AID 588541; calls by dose curve;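 also: receptor activated by calcitriol during compound treatment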)
Vitamin D3 receptor (Homo sapiens), sequence (P11473 whole entry, looked up): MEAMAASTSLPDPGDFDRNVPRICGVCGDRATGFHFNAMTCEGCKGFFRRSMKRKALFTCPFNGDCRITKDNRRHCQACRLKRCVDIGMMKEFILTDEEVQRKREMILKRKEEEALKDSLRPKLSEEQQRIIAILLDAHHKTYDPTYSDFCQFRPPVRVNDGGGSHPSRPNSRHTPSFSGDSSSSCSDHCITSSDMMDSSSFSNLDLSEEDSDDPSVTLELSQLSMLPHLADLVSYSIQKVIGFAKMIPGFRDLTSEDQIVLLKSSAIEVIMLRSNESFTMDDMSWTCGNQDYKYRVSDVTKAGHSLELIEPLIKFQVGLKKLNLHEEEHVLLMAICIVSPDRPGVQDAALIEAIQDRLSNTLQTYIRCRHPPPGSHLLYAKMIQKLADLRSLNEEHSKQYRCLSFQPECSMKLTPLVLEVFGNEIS
In short: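 VDR-UAS-bla HEK293T cells in 2% charcoal-stripped FBS were stimulated with 1-alpha,25-dihydroxyvitamin D3 (3 nM final) plus compound for 16 h at 37 C. The beta-lactamase CCF4 readout was normalized to 50 nM agonist and DMSO, and Hill fits gave IC50.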

[16] = target: Retinoic acid receptor RXR-alpha (Homo sapiens) (UniProt P19793); assay: qHTS assay for small molecule agonists of retinoid X receptor alpha signaling (AID 588544; calls by dose curve)
Retinoic acid receptor RXR-alpha (Homo sapiens), sequence (P19793 whole entry, looked up): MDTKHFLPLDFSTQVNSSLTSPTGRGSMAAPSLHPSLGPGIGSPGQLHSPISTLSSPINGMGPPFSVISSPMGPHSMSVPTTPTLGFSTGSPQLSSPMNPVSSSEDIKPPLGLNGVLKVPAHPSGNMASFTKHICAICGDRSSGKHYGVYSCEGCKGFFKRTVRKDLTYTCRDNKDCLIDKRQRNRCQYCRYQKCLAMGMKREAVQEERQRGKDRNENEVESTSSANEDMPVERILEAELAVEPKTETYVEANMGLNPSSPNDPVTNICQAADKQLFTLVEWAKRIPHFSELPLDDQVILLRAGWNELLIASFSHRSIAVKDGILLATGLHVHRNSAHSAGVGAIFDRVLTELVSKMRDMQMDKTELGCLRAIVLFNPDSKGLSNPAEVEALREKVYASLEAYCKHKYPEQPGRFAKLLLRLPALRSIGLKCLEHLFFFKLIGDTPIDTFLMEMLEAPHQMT

[17] = Cell Viability - LYMP2-021 (AID 974);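 also: compound exposure lasts 24 hours at 37 °C; nearly all actives have a fitted effect of over 55% in size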
In short: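 Concentration-response cytotoxicity in a human lymphoblastoid line: 24 hr treatment at 37 C in complete culture medium, tetraoctylammonium bromide as positive control, luminescent ATP quantitation as viability measure.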

[18] = Cell Viability - LYMP2-012 (AID 982);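 also: cellular ATP by luciferase luminescence where a drop means cytotoxicity; cells exposed to compound for one day before reading; nearly all actives have a fitted effect of over 55% in size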
[19] = target: Bile acid receptor (Homo sapiens) (UniProt Q96RI1); assay: qHTS assay for small molecule antagonists of farnesoid X receptor signaling (AID 588526; calls by dose curve; also: potency is read from the fitted curve at half-maximal effect)
Bile acid receptor (Homo sapiens), sequence (Q96RI1 whole entry, looked up): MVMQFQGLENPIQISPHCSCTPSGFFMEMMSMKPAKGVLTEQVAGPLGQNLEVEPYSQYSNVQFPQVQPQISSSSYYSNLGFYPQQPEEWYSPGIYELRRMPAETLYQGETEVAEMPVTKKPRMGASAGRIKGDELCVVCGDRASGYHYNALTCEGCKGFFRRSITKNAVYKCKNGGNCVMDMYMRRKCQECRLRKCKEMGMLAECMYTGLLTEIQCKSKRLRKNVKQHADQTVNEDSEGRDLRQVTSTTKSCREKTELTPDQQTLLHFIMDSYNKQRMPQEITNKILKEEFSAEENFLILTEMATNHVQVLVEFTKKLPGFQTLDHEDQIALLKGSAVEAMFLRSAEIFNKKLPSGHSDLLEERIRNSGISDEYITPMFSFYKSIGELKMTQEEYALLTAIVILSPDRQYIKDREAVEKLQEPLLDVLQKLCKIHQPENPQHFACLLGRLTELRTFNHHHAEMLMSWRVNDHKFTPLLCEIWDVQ
In short: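 Antagonist mode: titrated compounds tested against chenodeoxycholic acid stimulation (normalized to 50 uM CDCA and DMSO) in GeneBLAzer HEK293T cells for 16 h. Beta-lactamase read by CCF4 fluorescence; IC50 from Hill fits.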

[20] = qHTS assay to identify small molecules that stimulate interleukin-8 (IL-8) secretion (AID 651758; active = well fitted activation curve with a large enough effect in the signal ratio; the % refers to the signal ratio)
In short: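 THP-1 cells (2000/well) exposed to compound 16 h at 37 C; secreted IL-8 then detected by HTRF with cryptate- and XL665-labelled anti-IL-8 antibody pair after 1-3 h at room temperature.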

SMILES	Potency [1]	activity change, negative = cytotoxicity [2]	Potency [3]	outcome [4]	Potency [5]	max response [6]	outcome [7]	Potency [8]	Potency [9]	Potency [10]	max response [11]	activity change, negative = cytotoxicity [12]	Potency [13]	Potency [14]	Potency [15]	Potency [16]	Potency [17]	Potency [18]	Potency [19]	Potency [20]
CCNC(=S)NCC	inactive	-22% (inactive)	inactive	inactive	inactive	61.6%	inactive	inactive	inactive	inactive	-3.61% (inactive)									
Nc1cc(C(=O)O)c(O)c(S(=O)(=O)O)c1		-4.5% (inactive)	inactive				inactive		inactive		2.52% (inactive)	-24.6% (inactive)	inactive	inactive	inactive	inactive				
OCC(CO)(CBr)CBr	inactive	-2.21% (inactive)				0.13% and -4.24%	inactive	inactive	inactive		9.25% (inactive) and 7.51% (inactive)		inactive	inactive		inactive	inactive	inactive	inactive	inactive
O=[N+]([O-])c1ccc(F)cc1F	inactive	-8.79% (inactive)	inactive	inactive	inactive	10.2%	inactive		inactive		13.3% (inactive)					inactive	inactive			
CC(=O)OC1CC(C)OC(C)O1 (stereo not given)	inactive		inactive			-8.33% and -2.28%	inactive	inactive	61.1 µM (active)		6.75% (inactive) and -0.741% (inactive)		inactive	inactive				inactive	inactive	
CC(=O)c1ccc(Cl)c(Cl)c1Cl		-12.1% (inactive)	inactive	inactive	inactive		inactive				4.27% (inactive)	-14.4% (inactive)	inactive	inactive			inactive			
O=[N+]([O-])c1ccccc1Nc1ccccc1		-9.33% (inactive)	inactive	inactive	inactive		inactive			inactive	-2.68% (inactive)	-20.1% (inactive)	inactive	inactive			inactive	inactive		
Oc1c(Cl)cc(Cl)c(Cl)c1Cl	inactive		inactive			22.5%	inactive		33.5 µM (active)			-2.17% (inactive)	inactive	inactive	inactive	inactive	inactive		inactive	
COc1ccc([N+](=O)[O-])cc1N	inactive			inactive	inactive	74.5% and 5.37%	inactive		30.6 µM (active)			-29.6% (inactive)	inactive	inactive		inactive			inactive	
COc1ccc(C)cc1N	inactive			inactive	inactive	4.23%	inactive		inactive				inactive	inactive	inactive		inactive			
OCC(CBr)(CBr)CBr	inactive			inactive	inactive	9.08%	inactive	inactive	inactive	inactive	-12.4% (inactive)		inactive		inactive	inactive		inactive		
Oc1ccc2c(c1)OCO2	inactive			inactive	inactive				inactive	inactive	5% (inactive)		inactive	inactive	inactive			inactive		inactive
c1c[nH]cn1		-11.6% (inactive)		inactive	inactive	30.3%	inactive		inactive		-2.06% (inactive)	-10% (inactive)	inactive	inactive	inactive	inactive				inactive
Cc1ccc2ccc3cccc4ccc1c2c34		-16.7% (inactive)	inactive	inactive	inactive	18.4%	inactive	inactive	59.6 µM (active)			-8.7% (inactive)	inactive	inactive			inactive		44.7 µM (active)	
c1ccc(SCCSc2ccccc2)cc1		8.64% (inactive)				21.4%	inactive	inactive		inactive		-5.55% (inactive)	inactive			inactive			inactive	inactive
O=[N+]([O-])c1cccc(I)c1		-10.4% (inactive)	inactive	inactive	inactive	12.5%	inactive		inactive		2.94% (inactive)	-7.89% (inactive)	inactive	inactive		inactive	inactive	inactive		
c1ccc(COCc2ccccc2)cc1		-4.56% (inactive)	inactive	inactive	inactive		inactive	inactive	inactive	inactive	3.34% (inactive)	-5.87% (inactive)	inactive	inactive		inactive		inactive	inactive	inactive
c1ccc2ncccc2c1		-5.79% (inactive)	inactive	inactive	inactive	41.8%	inactive		inactive		0.928% (inactive)	-0.00606% (inactive)	inactive	inactive		inactive		inactive		inactive
CC(=O)OCc1ccc2c(c1)OCO2	inactive								inactive	inactive	-6.13% (inactive)			inactive	inactive		inactive		inactive	inactive
